# Source: PubChem BioAssay (several laboratories)
# TNAP act mid DEA: human TNAP enzyme activators, primary screen, biochemical, luminescent, intermediate phosphate acceptor level; Alkaline phosphatase, tissue-nonspecific isozyme (Homo sapiens), P05186; purified TNAP, CDP-star luminescence, 100 mM DEA, 30 min; stronger effect = higher value; scale: 0 levamisole-inhibited, 1 vehicle-only enzyme; activation factor at 20 µM; 64,000 tested, under 10 active; AID 813, 2007;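 active = activation factor of at least 2 at 20 µM, relative to controls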
# PLAP act: PLAP enzyme activators, biochemical, luminescence, HTS; Alkaline phosphatase, placental type (Homo sapiens), P05187; purified PLAP enzyme, luminescent substrate read-out; stronger effect = higher value; activation fold at 20 µM; 1.2% of 96,000 active; in the data active = activation fold above about 2
# Cdc25B inh: inhibitors of Cdc25B phosphatase catalytic domain, primary screen, biochemical, OMFP fluorescence. AID 368, 2006. recombinant Cdc25B, OMFP fluorescence Ex485/Em525. 0.1% of 65,000 active. inhibition, %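 (compounds tested at 10 µM final in the well)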. M-phase inducer phosphatase 2 (Homo sapiens), P30305; in the data active = inhibition above about 50%
# HePTP inh: inhibitors of human HePTP phosphatase, primary screen, biochemical, absorbance, leukemia target; Tyrosine-protein phosphatase non-receptor type 7 (Homo sapiens), P35236; recombinant HePTP phosphatase activity, OD absorbance; inhibition, % at 20 µM; 0.64% of 110,000 active; AID 521, 2006; in the data active = inhibition above about 50%; inconclusive = no clear call, values can overlap the other calls;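 note: plate controls were vehicle for no effect and reference inhibitor for full effect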
# Hsp90 block: tumor Hsp90 inhibitors, primary screen, cell lysate, fluorescence polarization, NCI-N417 lysate; 0.35% of 64,000 active; inhibition, % at 30 µM; Heat shock protein HSP 90-alpha (Homo sapiens), P07900; Cy3B-geldanamycin FP displacement;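 active = inhibition above 50%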;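 note: 0% = tracer plus lysate wells and 100% = tracer alone without lysate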
# DUSP1 inh: MKP-1 phosphatase inhibitors, primary screen, biochemical, in vitro | Dual specificity protein phosphatase 1 (Homo sapiens), P28562 | recombinant MKP-1, OMFP hydrolysis fluorescence | inhibition, %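 (compounds tested at a single concentration somewhere between 10 and 100 µM)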 | 0.15% of 65,000 active | AID 374, 2006;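 active = inhibition above about 50%, limit read from the data; inconclusive = inhibition over screen mean plus 3 SD, below that limit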;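 note: 0% = DMSO max control wells and 100% = wells with enzyme stopped by NaOH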
# Redox H2O2: redox cycling hydrogen peroxide production, dose response, artefact control, biochemical, probe assessment; shares compounds with DUSP1 inh; Redox cycling H2O2 generation, DTT, phenol red/HRP; EC50, µM; 60 tested, under 10 active; AID 672, 2007; call rule not given here
# * hit, by the source's call; ? = inconclusive; nt = no result shown. Most compounds without a hit are left out; they make up all but 1.5% or so of the library.
SMILES,TNAP act mid DEA,PLAP act,Cdc25B inh,HePTP inh,Hsp90 block,DUSP1 inh,Redox H2O2
COc1cccc(Nc2ccc3noc4c3c2C(=O)c2ccccc2-4)c1,nt,nt,nt,6.5,nt,nt,nt
CCc1ccccc1NC(=O)CN1C(=O)C2CCCN2c2ncc(Cl)cc21 (centres undefined),0.9,1.5,-5.5,1.6,-6.0,4.2,nt
CN(C)CCNC(=O)C(=O)NC(c1ccccc1)c1ccccc1,nt,nt,nt,10.2,nt,nt,nt
COc1ccc(N2CCN(C(=O)CCCn3c(=O)[nH]c4cc(Cl)ccc4c3=O)CC2)cc1,nt,2*,nt,nt,nt,nt,nt
Cc1ccc(C)n1-c1cccc(C(=O)O)c1,0.9,1.3,21.0,nt,-0.4,50.2*,>50
CCC(Oc1ccccc1)C(=O)Nc1c(C)n(C)n(-c2ccccc2)c1=O (centres undefined),nt,nt,nt,9.9,nt,nt,nt
COc1ccc2nc(SCC(=O)Nc3cc(C)on3)[nH]c2c1,nt,2.2*,nt,nt,nt,nt,nt
O=C1OC(c2ccc(Cl)cc2)=C/C1=C\c1cccs1,nt,nt,nt,39.1,nt,nt,nt
CCCC(=O)Nc1cc2nn(-c3ccc(C)cc3)nc2cc1C,nt,nt,nt,0.7,nt,nt,nt
CCCCCCCC/C=C\CCCCCCCC(=O)NCCO,nt,nt,nt,nt,-0.7,nt,nt
Cc1cccc(N2CCN(C(=O)Cc3c(C(=O)O)[nH]c4ccc(Cl)cc34)CC2)c1C,0.9,1.6,1.5,9.6,-3.8,52.6*,>50
O=C1NN(c2ccccc2)C(=O)/C1=C/c1ccco1,nt,nt,nt,-4.6,nt,nt,nt
CCOc1cc(/C=C(/C#N)c2ccc(F)cc2)ccc1OCc1ccc(C(=O)O)o1,0.9,1.4,-4.0,7.2,-8.9,53.8*,>50
CCC(C(=O)Nc1cc([N+](=O)[O-])ccc1OC)c1ccccc1 (centres undefined),nt,nt,nt,5.2,nt,nt,nt
O=C1NC(=O)N(c2ccc(Br)cc2)C(=O)/C1=C/c1ccco1,nt,nt,nt,104.3*,nt,nt,nt
O=C(Nc1ccc([N+](=O)[O-])cc1)c1cc(Br)ccc1Cl,nt,nt,nt,-4.6,nt,nt,nt
O=C(Nc1ccccc1)c1ccc2nc(-c3ccco3)c(-c3ccco3)nc2c1,0.8,1.5,44.7,16.7,-20.1,59.3*,>50
Cc1ccc(-c2csc(NC(=O)c3ccno3)n2)cc1,0.9,1.4,23.5,4.2,-12.9,53.1*,>50
O=C1C(C2=C(O)c3ccccc3C2=O)=Nc2ccccc21,0.9,1.1,23.3,13.2,57.5*,91.2*,>50
Nc1ncnc2nc(SCC(=O)N3CCN(c4ccccc4)CC3)[nH]c12,0.6,1.9,0.5,8.0,-4.5,5.7,nt
